A word on the inhibition: it is the drop in the measured response relative to a control, in per cent.

Out of some 370,000 compounds screened, about 3,100 (0.84%) were called active.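 The calls were made as follows: active = inhibition above the mean of compounds lying between control limits plus 3 SD, set per campaign (cut at about 8.5% in these data); inactive = the rest.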 The entries come from a sample that favours actives as a whole.

The values that follow come from PubChem BioAssay AID720648 (The Scripps Research Institute Molecular Screening Center, 2013).

The target of this test is Disintegrin and metalloproteinase domain-containing protein 17 (Homo sapiens) (UniProt P78536). The test can be described thus: ADAM17 inhibitors, primary screen, biochemical, QFRET (AID 720648).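 Also: 0% = DMSO-only wells as the low control.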 The note with it: recombinant ADAM17, EDANS/DABCYL FRET peptide cleavage; at 6.95 µM; hits give high values.
Sequence of Disintegrin and metalloproteinase domain-containing protein 17 (Homo sapiens) (P78536 215-824 limits assumed): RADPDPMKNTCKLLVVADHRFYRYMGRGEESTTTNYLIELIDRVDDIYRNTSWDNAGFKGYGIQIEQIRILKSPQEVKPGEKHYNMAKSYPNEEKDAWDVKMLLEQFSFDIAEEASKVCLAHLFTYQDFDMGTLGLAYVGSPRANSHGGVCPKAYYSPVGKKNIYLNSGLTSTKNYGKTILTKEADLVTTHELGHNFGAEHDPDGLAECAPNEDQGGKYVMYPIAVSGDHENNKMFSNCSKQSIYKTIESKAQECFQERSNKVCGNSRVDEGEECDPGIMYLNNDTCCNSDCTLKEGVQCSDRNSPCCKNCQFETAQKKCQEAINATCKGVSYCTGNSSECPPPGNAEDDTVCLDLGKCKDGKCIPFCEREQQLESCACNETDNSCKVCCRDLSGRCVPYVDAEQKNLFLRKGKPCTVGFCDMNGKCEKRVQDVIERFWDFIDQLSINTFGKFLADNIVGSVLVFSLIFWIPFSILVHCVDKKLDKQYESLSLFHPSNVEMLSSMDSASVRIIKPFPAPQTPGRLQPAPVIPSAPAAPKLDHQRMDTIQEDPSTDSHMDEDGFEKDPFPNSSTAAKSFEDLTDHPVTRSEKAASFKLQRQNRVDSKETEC
For `Cc1ccc2[nH]cc(CCNC(=O)C3CCCCC3)c2c1`, the inhibition was 0.5% (inactive). The result for `CCOc1cc(C(=S)N2CCOCC2)ccc1OS(=O)(=O)c1ccc(Br)cc1` reads -3.87% (inactive). The value for `CC(C)c1ccc(NC(=S)NC2CC3C=CC2C3)cc1` (centres undefined) was 1.36% (inactive); that for `O=C(NC1CCCCN(Cc2ccc(Cl)cc2)C1=O)c1ccc(Br)cc1` (centres undefined) was 5.04% (inactive). With `NS(=O)(=O)c1ccc(NC(=O)COC(=O)C2(c3ccc(F)cc3)CCCC2)cc1`, the inhibition is 10.8% (active). The result for `C=CCC[C@@H](Cc1ccc(F)cc1)C(=O)OC[C@@H](C)NC(=O)[C@H](CC=C)CC(=O)N(CCO)Cc1ccccc1` reads 0.31% (inactive); that for `CCOC(=O)[C@@H]1[C@H]2COc3cc(OC)ccc3[C@@H]2N2C(=O)N(c3cccc(C)c3)C(=O)[C@@]12C`, -2.53% (inactive). `C=CC[C@H](CC(=O)N(CCO)Cc1ccccc1)C(=O)N[C@@H](COC(=O)[C@@H](CC=C)Cc1ccc(F)cc1)Cc1ccccc1`: the inhibition was 13.2% (active). The value for `N#CCC[C@H]1CC[C@]2(CCCN(Cc3ccc(Cl)cc3)C2)O1` was -4.85% (inactive); that for `CCS(=O)(=O)Nc1ccc(C2=NN(S(=O)(=O)c3ccc(F)cc3)C(c3ccco3)C2)cc1` (centres undefined) was 3.46% (inactive).

Regarding `O=C(NCCCn1ccnc1)Nc1ccc(Cl)cc1Cl`, the inhibition is -2.99% (inactive). The value for `CN(Cc1ccc(F)cc1)C(=O)COc1ccc2ccccc2c1` was -3.83% (inactive). As for `Cc1ccc(S(=O)(=O)N2C[C@]3(O)C[C@@H]4C(=O)N(c5ccccc5)C(=O)[C@@H]4C[C@]3(OC(=O)NC3CC3)C2)cc1`, the inhibition was -1.11% (inactive).

For `COC(=O)N(C)C[C@@H]1OCc2cnnn2CCCC(=O)N([C@@H](C)CO)C[C@@H]1C`, the inhibition is 8.71% (active).

Take `Fc1ccc2nc(COCc3nc4ccc(F)cc4[nH]3)[nH]c2c1`: the inhibition is -1.4% (inactive).

Consider `CC(CCN1CCC(C(O)(c2ccccc2)c2ccccc2)CC1)Oc1ccc(Cl)cc1` (centres undefined), for which the inhibition was 4.85% (inactive).

As for `CC(C)(C)c1ccc(S(=O)(=O)NCC2CCN(C(=O)C(=O)c3cc4ccccc4o3)CC2)cc1`, the inhibition is 9.75% (active). The value for `COc1ccc(-n2c(SCC(=O)Nc3ccc4c(c3)OCCO4)nnc2-c2ccc(Cl)cc2)cc1` was 4.24% (inactive).

`O=C(c1ccccc1)c1ccc(-c2ccccc2C(=O)NC2CCCCN(Cc3ccc(Cl)cc3)C2=O)cc1` (centres undefined): the inhibition is -0.61% (inactive). The result for `O=C(CSc1nc2ccccc2n1Cc1ccccc1Cl)N/N=C\c1c[nH]c2ccccc12` reads 4.92% (inactive). The value for `O=C(CSc1nc(Nc2ccccc2)nc(N2CCOCC2)n1)Nc1cc(Cl)ccc1O` was 10.2% (active); that for `O=C(CN1CCCCCC1)Nc1ccc(S(=O)(=O)N2CCCCC2)cc1` was -1.57% (inactive); that for `CCN(CC)C(=O)CC[C@H]1CC[C@]2(CCCN(Cc3ccc(Cl)cc3)C2)O1` was 1.61% (inactive). The result for `COc1cccc(CNc2nc(NCc3cccs3)nc3ccsc23)c1` reads 0.1% (inactive); that for `CCOC(=O)c1cccc(NC(=O)CN(c2ccc(C)cc2)S(=O)(=O)c2c(C)noc2C)c1`, 7.3% (inactive); that for `COC(=O)C1CN(CC(C)C)CCS(=O)(=O)N1Cc1ccc(F)cc1` (centres undefined), -5.05% (inactive).

`COc1ccc(-c2cc(C3CCN(c4ncccc4[N+](=O)[O-])CC3)[nH]n2)cc1`: the inhibition was 9.29% (active). The result for `CC(=O)Nc1ccc(S(=O)(=O)Oc2ccc(Br)cc2C(=S)N2CCOCC2)cc1` reads 9.15% (active); that for `C=CS(=O)(=O)N(Cc1nnn(Cc2ccccc2)c1Br)[C@H](C(=O)OC)C(C)C`, 2.02% (inactive).
